Assay results reported in PubChem BioAssay AID1159580 (chemical genetic matrix, 2015).
Among all 5,500 compounds or so, about 2,000 (36%) were called active. Not shown: some 18% with an inconclusive outcome. No stated cut-off is given here; in the data, active means normalized growth mostly below about 0.91 (no sharp cut-off); inconclusive means no clear call, values can overlap the other calls; inactive means mostly above about 0.92. This is one part of the list.

Experiment: chemical genetic growth profiling, strain panel (AID 1159580);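 further: tested at 20 µM; growth read once vehicle control cultures reached saturation at 30 °C; 1 = growth at the plate median or of vehicle wells; lower values mean less growth of the strain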
Conditions: S. cerevisiae deletion strains, growth OD

Measured: normalized growth

C=CCS(=O)C[C@H](N)C(=O)O (some centres undefined)
inactive: locus YAL021C, strain ccr4, active compounds read low 1 | locus YAL026C, strain drs2, active compounds read low 1 | locus YAL030W, strain snc1, active compounds read low 0.982 | locus YBL061C, strain skt5, active compounds read low 1 | locus YBR009C, strain hhf1, active compounds read low 1 | locus YBR023C, strain chs3, active compounds read low 1 | locus YBR171W, strain sec66, active compounds read low 0.982 | locus YBR231C, strain swc5, active compounds read low 0.981 | locus YBR279W, strain paf1, active compounds read low 0.999 | locus YCL011C, strain gbp2, active compounds read low 0.992 | locus YCL016C, strain dcc1, active compounds read low 1.02 | locus YCL069W, strain vba3, active compounds read low 0.984 | locus YCR088W, strain abp1, active compounds read low 0.986 | locus YDL005C, strain med2, active compounds read low 1 | locus YDL040C, strain nat1, active compounds read low 1.01 | locus YDR001C, strain nth1, active compounds read low 1 | locus YDR069C, strain doa4, active compounds read low 0.985 | locus YDR137W, strain rgp1, active compounds read low 0.97 | locus YDR159W, strain sac3, active compounds read low 0.996 | locus YDR195W, strain ref2 0.986 | locus YDR297W, strain sur2, active compounds read low 1 | locus YDR334W, strain swr1, active compounds read low 1.01 | locus YDR335W, strain msn5, active compounds read low 0.991 | locus YDR392W, strain spt3, active compounds read low 0.979 | locus YEL003W, strain gim4, active compounds read low 1 | locus YEL037C, strain rad23, active compounds read low 1.01 | locus YEL061C, strain CIN8 (second series), active compounds read low 1.01 | locus YER015W, strain faa2, active compounds read low 1 | locus YER016W, strain bim1, active compounds read low 0.982 | locus YER111C, strain swi4, active compounds read low 1.01 | locus YER155C, strain BEM2 (second series), active compounds read low 0.961 | locus YFR010W, strain ubp6, active compounds read low 0.998 | locus YGL167C, strain pmr1, active compounds read low 0.997 | locus YGL173C, strain kem1, active compounds read low 0.999 | locus YGL227W, strain vid30, active compounds read low 0.969 | locus YGL240W, strain doc1, active compounds read low 0.994 | locus YGL253W, strain hxk2, active compounds read low 1 | locus YHR013C, strain ard1, active compounds read low 0.981 | locus YHR027C, strain rpn1, active compounds read low 0.994 | locus YHR030C, strain SLT2, active compounds read low 1.02 | locus YHR079C, strain IRE1, active compounds read low 1.01 | locus YHR142W, strain chs7, active compounds read low 1.02 | locus YJL092W, strain hpr5, active compounds read low 0.999 | locus YJL095W, strain BCK1 (second series), active compounds read low 0.998 | locus YJL095W, strain BCK1, active compounds read low 1.03 | locus YJL115W, strain asf1, active compounds read low 0.992 | locus YJL129C, strain trk1, active compounds read low 0.997 | locus YJL154C, strain vps35, active compounds read low 0.995 | locus YJL164C, strain tpk1, active compounds read low 0.997 | locus YJL166W, strain qcr8, active compounds read low 0.991 | locus YJL187C, strain SWE1, active compounds read low 0.998 | locus YJR066W, strain TOR1, active compounds read low 0.952 | locus YKL160W, strain elf1, active compounds read low 1 | locus YKR026C, strain gcn3, active compounds read low 0.984 | locus YKR091W, strain srl3, active compounds read low 0.986 | locus YLL001W, strain dnm1, active compounds read low 1.01 | locus YLL026W, active compounds read low 0.994 | locus YLL041C, strain sdh2, active compounds read low 0.995 | locus YLR027C, strain aat2, active compounds read low 1 | locus YLR113W, strain HOG1, active compounds read low 1.02 | locus YLR221C, strain rsa3, active compounds read low 1 | locus YLR258W, strain gsy2, active compounds read low 0.987 | locus YLR262C, strain YPT6 (second series), active compounds read low 0.987 | locus YLR320W, strain mms22, active compounds read low 1 | locus YLR342W, strain FKS1, active compounds read low 0.996 | locus YLR357W, strain rsc2, active compounds read low 0.961 | locus YLR370C, strain arc18, active compounds read low 0.995 | locus YLR384C, strain iki3, active compounds read low 0.994 | locus YML120C, strain ndi1, active compounds read low 0.992 | locus YMR058W, strain fet3, active compounds read low 0.998 | locus YMR125W, strain sto1, active compounds read low 0.991 | locus YMR129W, active compounds read low 0.976 | locus YMR205C, strain PFK2, active compounds read low 1.01 | locus YMR231W, strain pep5, active compounds read low 0.998 | locus YNL071W, strain lat1, active compounds read low 0.988 | locus YNL183C, strain NPR1, active compounds read low 0.971 | locus YNL209W, strain ssb2, active compounds read low 0.985 | locus YNL248C, strain rpa49, active compounds read low 1 | locus YNL322C, strain KRE1 (second series), active compounds read low 0.98 | locus YNR049C, strain mso1, active compounds read low 0.997 | locus YOR001W, strain rrp6, active compounds read low 1.01 | locus YOR070C, strain gyp1, active compounds read low 1 | locus YOR080W, strain dia2, active compounds read low 1.01 | locus YOR083W, strain WHI5, active compounds read low 0.962 | locus YOR106W, strain vam3, active compounds read low 1 | locus YOR231W, strain MKK1, active compounds read low 1.01 | locus YOR265W, strain rbl2, active compounds read low 1.01 | locus YOR270C, strain vph1, active compounds read low 1.02 | locus YOR290C, strain snf2, active compounds read low 1 | locus YPL051W, strain arl3, active compounds read low 0.983 | locus YPL078C, strain atp4, active compounds read low 1.02 | locus YPL106C, strain sse1, active compounds read low 0.929 | locus YPL240C, strain hsp82, active compounds read low 0.983 | locus YPL256C, strain CLN2, active compounds read low 1.02
